The values below come from PubChem BioAssay AID504616 (Sanford-Burnham Center for Chemical Genomics, 2011).

This is one part of the list. Unmarked numbers belong to inactive results.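 Rule for the calls: active = mean activity change at or below -40% when tested at 20 µM; inactive = the rest.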

This assay can be described thus: Rh110 fluorescence interference by putative Apaf-1 activators, confirmation, artefact control for Apaf-1 activator project, biochemical, 20 µM (AID 504616). The settings on record: quenched caspase reaction, Ex480/Em540, at 20 µM.
For the compound `C=C(C)C(=O)Nc1cccc(C2=NOC3(C2)C[C@H](C(N)=O)N(C(=O)C(c2ccccc2)c2ccccc2)C3)c1` (stereo partly specified), the fluorescence interference (activity change) is 7%.
With `CC1COc2ccccc2N1C(=O)c1cccnc1Cl` (stereo unspecified), the fluorescence interference (activity change) was 0.54%.
To `COc1ccccc1OCC(=O)Nc1c2c(nn1-c1ccc(F)cc1)CS(=O)(=O)C2` belongs 9.44%.
Take `CC(C)OCCCNC(=S)N1CCC(C(=O)c2ccc3c(c2)OCCO3)CC1`: the fluorescence interference (activity change) was 3.57%.
For `C=CCNC(=O)c1ccc(C)c(Br)c1` the value was 10.4%; for `Nc1cc(C(F)(F)F)ccc1N1CCOCC1`, -1.22%; for `COc1cccc(C(=O)Nc2ccc(N3CCCC3)cc2)c1`, 2.88%.
To `O=C(Nc1cccc(-c2nc3ccccc3[nH]2)c1)c1ccc(C(=O)Nc2cccc(-c3nc4ccccc4[nH]3)c2)cc1` belongs 7.06%.
For `O=C(CCc1ccccc1)NNC(=O)c1ccc(Br)cc1` the value was -7.61%; for `O=C(CN1C(=O)C2C3C=CC(C3)C2C1=O)NCCc1ccccc1Cl` (stereo unspecified), -3.43%; for `COc1cc(C2C(C#N)=C(N)Oc3n[nH]c(-c4ccccn4)c32)cc(OC)c1OC` (stereo unspecified), 14.4%.
With `CCCC(=O)Nc1nc2ccc(NC(=O)c3c(F)c(F)c(OC)c(F)c3F)cc2s1`, the fluorescence interference (activity change) is 7.74%.
With `Cc1ccc(S(=O)(=O)c2c(N)n(C)c3nc4ccccc4nc23)cc1`, the fluorescence interference (activity change) is -4.76%.
For `Cc1ccc(Nc2nc(CSc3nnc(-c4ccncc4)n3-c3ccccc3C)cs2)cc1` the value was 11.6%; for `COC(CNC(=O)Cn1ncc2ccsc2c1=O)OC`, -3.81%; for `COc1ccc(C2CC(c3ccccc3)Nc3ncnn32)cc1` (stereo unspecified), -9.02%.
On to `O=C(CSc1ccc(-c2ccc(-n3cccn3)cc2)nn1)Nc1ccc([N+](=O)[O-])cc1`, for which the fluorescence interference (activity change) was 2.63%.
For `O=C(Nc1cccc(C(F)(F)F)c1)c1cnccn1` the value was 0.73%.
For `CC(C)N1CCC(NC(=O)Nc2ccccc2)CC1` the value was -6.69%; for `Brc1ccc(/C=N/N2CCN(C3c4ccccc4-c4ccccc43)CC2)s1`, -2.39%; for `Clc1cccc(-c2nc3nc4ccccc4nc3n2Cc2ccco2)c1`, 6.33%.
